Results filed as inconclusive are left out. Calls of active or inactive are those of the source.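 How the source made its calls: active means immobility above 50% at 10 µM after 1 hour; inconclusive means immobility from 15% to 50% at 1 hour; inactive means immobility below 15%.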
Experiment: Assay for General Anesthetic Phenotype in Xenopus Tadpoles
Conditions: startle-response immobility, 1 h, at 10 µM, stronger effect = higher value
Excerpt: Anesthetic development has remained a largely empirical process. There are growing concerns about the cognitive effects of known general anesthetics and acceleration of the onset of neurodegenerative disease. The compounds' toxicity and multiple specific binding targets in the mammalian brain [4] has made them less attractive as drug leads. This assay was designed for the in vivo follow-up testing of compounds in tadpoles. References: [1] S.L. Bianchi, T. Tran, C. Liu, S. Lin, Y. Li, J.M. Keller, R.G. Eckenhoff, and M.F. Eckenhoff, Brain and behavior changes in 12-month-old Tg2576 and nontransgenic mice exposed to anesthetics. Neurobiol Aging 29 (2008) 1002-10. Z. Xie, Y. Dong, U. Maeda, R.D. Moir, W. Xia, D.J. Culley, G. Crosby, and R.E. Tanzi, The inhalation anesthetic isoflurane induces a vicious cycle of apoptosis and amyloid beta-protein accumulation. J Neurosci 27 (2007) 1247-54. P. Honegger, and J.M. Matthieu, Selective toxicity of the general anesthetic propofol for GABAergic neurons in rat brain cell cultures. J Neurosci Res 45 (1996) 631-6. M.F. Eckenhoff, K. Chan, and R.G. Eckenhoff, Multiple specific binding targets for inhaled anesthetics in the mammalian brain. J Pharmacol Exp Ther 300 (2002) 172-9. C.A. Butts, J. Xi, G. Brannigan, A.A. Saad, S.P. Venkatachalan, R.A. Pearce, M.L. Klein, R.G. Eckenhoff, and I.J. Dmochowski, Identification of a fluorescent general anesthetic, 1-aminoanthracene. Proc Natl Acad Sci U S A 106 (2009) 6501-6. W.A. Lea, J. Xi, A. Jadhav, L. Lu, C.P. Austin, A. Simeonov, and R.G. Eckenhoff, A high-throughput approach for identification of novel general anesthetics. PLoS One 4 (2009) e7150.
Pre-limb bud Xenopus tadpoles were obtained in large batches from Nasco, Inc. Batches of 10 tadpoles were placed in 20 mm Petri dishes with approximately 20 ml of pond water ("pond water" is approximately a 20-fold dilution of Ringers saline solution). Compounds were added to the pond water from DMSO stock to obtain 100, 10 and 1 microM concentrations. Tadpoles were then incubated with these solutions for 1 hour, and then scored for "anesthesia". Anesthesia in this case is lack of movement in response to a sharp tap on the Petri dish lid, i.e., a lack of startle response. This correlates well to the loss of righting reflex in rodents and the loss of consciousness in humans. The pond water is then changed, and the return of a startle response is monitored for 24 hours. Immobility at 24 hours is considered death.

Compound	immobility
CC(C)COc1ccc(-c2ccc(=O)n(CC(=O)NCCc3ccccc3)n2)cc1	100% (active)
O=C(Cn1nc(-c2cccnc2)ccc1=O)NCCc1ccccc1	0% (inactive)
COc1ccccc1-c1ccc(=O)n(CC(=O)NCCc2ccccc2)n1	5% (inactive)
CCCCc1ccc(-c2ccc(=O)n(CC(=O)NCCc3ccccc3)n2)cc1	5% (inactive)
Cc1ccc(=O)n(CC(=O)NCCc2ccccc2)n1	5% (inactive)
COc1ccc(-c2ccc(=O)n(CC(=O)NCCc3ccccc3)n2)cc1OC	10% (inactive)
O=C(Cn1nc(-c2ccc(C(F)(F)F)cc2)ccc1=O)NCCc1ccccc1	0% (inactive)
Cc1ccc(-c2ccc(=O)n(CC(=O)NCCc3ccccc3)n2)cc1	90% (active)
O=C(Cn1nc(-c2ccncc2)ccc1=O)NCCc1ccccc1	5% (inactive)
O=C(Cn1nc(C2CC2)ccc1=O)NCCc1ccccc1	0% (inactive)
O=C(Cn1ncccc1=O)NCCc1ccccc1	0% (inactive)
O=C(Cn1nc(-c2ccc(OC(F)(F)F)cc2)ccc1=O)NCCc1ccccc1	80% (active)
Cc1ccccc1-c1ccc(=O)n(CC(=O)NCCc2ccccc2)n1	0% (inactive)
N#Cc1ccc(-c2ccc(=O)n(CC(=O)NCCc3ccccc3)n2)cc1	0% (inactive)
CN(C)c1ccc(-c2ccc(=O)n(CC(=O)NCCc3ccccc3)n2)cc1	0% (inactive)
CC(C)(C)c1ccc(-c2ccc(=O)n(CC(=O)NCCc3ccccc3)n2)cc1	90% (active)
Cc1ccc(-c2ccc(=O)n(CC(=O)NCCc3ccccc3)n2)cn1	0% (inactive)
CC(C)c1ccc(=O)n(CC(=O)NCCc2ccccc2)n1	0% (inactive)
COc1ccc(-c2ccc(=O)n(CC(=O)NCCc3ccccc3)n2)cc1	75% (active)
O=C(Cn1nc(-c2ccc(F)cc2)ccc1=O)NCCc1ccccc1	5% (inactive)

Same assay, conditions: startle-response immobility, 1 h, measured here: 24 h immobility, toxicity/death, at 10 µM

Compound	immobility [%]
CC(C)COc1ccc(-c2ccc(=O)n(CC(=O)NCCc3ccccc3)n2)cc1	0
O=C(Cn1nc(-c2cccnc2)ccc1=O)NCCc1ccccc1	15
COc1ccccc1-c1ccc(=O)n(CC(=O)NCCc2ccccc2)n1	15
CCCCc1ccc(-c2ccc(=O)n(CC(=O)NCCc3ccccc3)n2)cc1	5
Cc1ccc(=O)n(CC(=O)NCCc2ccccc2)n1	15
COc1ccc(-c2ccc(=O)n(CC(=O)NCCc3ccccc3)n2)cc1OC	15
O=C(Cn1nc(-c2ccc(C(F)(F)F)cc2)ccc1=O)NCCc1ccccc1	5
Cc1ccc(-c2ccc(=O)n(CC(=O)NCCc3ccccc3)n2)cc1	0
O=C(Cn1nc(-c2ccncc2)ccc1=O)NCCc1ccccc1	10
O=C(Cn1nc(C2CC2)ccc1=O)NCCc1ccccc1	5
O=C(Cn1ncccc1=O)NCCc1ccccc1	5
O=C(Cn1nc(-c2ccc(OC(F)(F)F)cc2)ccc1=O)NCCc1ccccc1	10
Cc1ccccc1-c1ccc(=O)n(CC(=O)NCCc2ccccc2)n1	10
N#Cc1ccc(-c2ccc(=O)n(CC(=O)NCCc3ccccc3)n2)cc1	5
CN(C)c1ccc(-c2ccc(=O)n(CC(=O)NCCc3ccccc3)n2)cc1	10
CC(C)(C)c1ccc(-c2ccc(=O)n(CC(=O)NCCc3ccccc3)n2)cc1	10
Cc1ccc(-c2ccc(=O)n(CC(=O)NCCc3ccccc3)n2)cn1	0
CC(C)c1ccc(=O)n(CC(=O)NCCc2ccccc2)n1	5
COc1ccc(-c2ccc(=O)n(CC(=O)NCCc3ccccc3)n2)cc1	5
O=C(Cn1nc(-c2ccc(F)cc2)ccc1=O)NCCc1ccccc1	0

— PubChem BioAssay AID624098 (National Center for Advancing Translational Sciences (NCATS), 2012)
